HIV RNase H inh = HIV-1 RT RNase H inhibitors, primary screen, biochemical, fluorescence. Gag-Pol polyprotein (Human immunodeficiency virus type 1 group M subtype B (isolate …. RT-RNase H RNA/DNA duplex cleavage. inhibition, % at 10 µM. 1.9% of 65,000 active. AID 565, 2006; in the data active = inhibition above about 50%
Hits are given with their value; i = inactive. This is one part of a sample in which hits are shown more often than they occur.

SMILES	HIV RNase H inh
Cc1nnc2sc(-c3ccncc3)nn12	i
COC(=O)CNC(=O)Cc1c(F)cccc1Cl	i
COc1ccc(C2CC(=O)C(C=NCCN3CCOCC3)=C(O)C2)cc1 (stereo not given)	54
COc1c(S(=O)(=O)n2nc(C)cc2C)ccc(Cl)c1Cl	i
O=C1CC(N2CCOCC2)C(=O)N1c1cccc(Cl)c1 (stereo not given)	i
Cc1ccc(-n2c(N)c(C(N)=O)sc2=S)c(C)c1	65
COc1cccc(C2C(C#N)=C(N)OC(C(C)(C)C)=C2C#N)c1 (stereo not given)	i
CCSc1nnc(NC(=O)c2csc3c2CCC(C)C3)s1 (stereo not given)	58
O=C(Nc1ccc(-n2nncc2-c2ccco2)cc1)c1ccc(F)cc1	i
O=C(Cn1ncc2c(=O)oc3ccccc3c21)Nc1nc2ccccc2s1	i
O=C1CC(N2CCN(C3CC(=O)N(CCc4ccccc4)C3=O)CC2)C(=O)N1CCc1ccccc1 (stereo not given)	i
CCOC(=O)CCc1c(C)c(C#N)c2nc3ccccc3n2c1-n1ccnc1	i
CCn1c(SCC(=O)Nc2cc(C)on2)nc2sc3c(c2c1=O)CCCC3	i
Cc1ccnc(NC(=O)CN(C)S(=O)(=O)c2cccc3nsnc23)c1	i
CCCCOc1ccccc1NC(=O)CC1Nc2ccccc2NC1=O (stereo not given)	69
CCCCCCn1c(=O)c(C(=O)Nc2ccncc2)c(O)c2ccccc21	69
Fc1ccc(Cn2nnnc2CN2CCc3ccccc3C2)cc1	i
CC12CC(c3ccccc3O1)C(C(=O)NCc1ccccc1)C(=O)N2 (stereo not given)	i
CCC1Oc2ccc(C)cc2N(CC(=O)N(Cc2cccnc2)Cc2ccc(C)o2)C1=O (stereo not given)	50.0
COc1ccc(OC)c(N=c2oc3c(OC)cccc3cc2C(=O)NCc2ccco2)c1	88
O=C(c1ccc(Cl)c(Cl)c1)N1CCOCC1	i
CC(Nc1n[nH]c(=S)[nH]c1=O)C(=O)OCc1ccccc1 (stereo not given)	53
C/C(Cl)=C\Cn1c(N2CCCCCC2)nc2c1c(=O)n(C)c(=O)n2C	i
COC(=O)c1cc(OC)c(OC)cc1NC(=O)c1c(C)noc1C	i
O=C1NCCCc2c1oc1ccc(O)cc21	i
SMILES	HIV RNase H inh
O=C(CSc1ncnc2c1oc1ccccc12)NCc1ccc(F)cc1	i
COC(=O)c1ccc(-c2sc3nc(N4CCOCC4)c4c(c3c2N)CCCC4)o1	i
O=C(CN1C(=O)NC2(CCCc3ccccc32)C1=O)N1CCc2ccccc2C1 (stereo not given)	i
CCn1c(=O)c(C(=O)Nc2cnccn2)c(O)c2ccccc21	i
CCOC(=O)c1cnn2c(C(F)(F)F)cc(-c3ccco3)nc12	i
COCCOC(=O)c1c(C)nc(SCC(=O)Nc2ccc(OC)cc2)c(C#N)c1-c1ccco1	i
CC1(C)NC(=O)N(CC(O)Cn2nnc3ccccc32)C1=O (stereo not given)	i
NC(=O)C1CCN(C(c2ccccc2Cl)c2nnnn2Cc2ccc3c(c2)OCO3)CC1 (stereo not given)	i
CCOC(=O)CSc1cccc2cccnc12	i
Cc1cccc(CSc2nnc(-c3ccccn3)n2N)c1	52
CCOc1ccc2nc(NS(C)(=O)=O)sc2c1	55
CCC(c1nnnn1C1CCCC1)N1CCN(c2ccccc2F)CC1 (stereo not given)	i
CCC1CCCCN1S(=O)(=O)c1ccc(C(=O)Nc2nnc(-c3cccs3)o2)cc1 (stereo not given)	i
COc1ccc(CCn2c(=N)c(C(=O)N3CCN(C)CC3)cc3c(=O)n4ccccc4nc32)cc1	i
O=C1C(Cl)=C(N2CCOCC2)C(=O)N1c1cccc(Cl)c1	93
COc1ccc(CCNC(=O)c2ccc(NS(=O)(=O)c3c(C)noc3C)cc2)cc1OC	i
O=C(Cn1c(CN2CCCCC2)nc2ccccc2c1=O)NCc1ccco1	i
CSc1cccc(NC(=O)CN(c2cc(C)ccc2C)S(C)(=O)=O)c1	i
CN(C)P(=NC(=O)COc1ccc(Cl)cc1Cl)(N(C)C)N(C)C	i
O=C(Nc1c(C(=O)N2CCOCC2)cnn1-c1ccccc1)c1ccco1	i
CCn1c(N)c(C(=O)NCC2CCCO2)sc1=S (stereo not given)	i
CC(C)C(=O)N1CCC(CN=Cc2c(O)n(C3CCCCC3)c(=O)n(C3CCCCC3)c2=O)CC1	i
CCc1ccc(N/C(SC)=C(/C#N)C(N)=O)cc1	i
O=C1C(Cl)=C(N2CCOCC2)C(=O)N1CCc1ccccc1	i
Cc1ccc(C)n1NC(=O)c1ccco1	i
SMILES	HIV RNase H inh
S=C(c1ccc(N2CCCC2)cc1)N1CCCCC1	i
O=C(NC1CCCC1)c1sc(=S)n2c1[nH]c(=O)c1ccccc12	i
N#CC(C#N)=c1ccc2c(c1)NC1(CCCCC1)N=2	i
CCN1CCN(CC(=O)Nc2cccc(C)c2)C(=O)C1=O	i
CCCN1c2cccc3cccc(c23)S1(=O)=O	i
Cn1c(SC/C=C/c2ccccc2)nnc1-c1ccco1	i
COC(=O)c1ccc(CSc2ncnc3c2nnn3-c2ccc(OC)cc2)o1	i
CCn1c(=O)c(C(=O)Nc2nc3ccccc3[nH]2)c(O)c2ccccc21	74.5
Nc1nonc1C(=O)NCCNC(=O)c1cccs1	i
CCOc1cc(C2/C(=C(/O)c3ccc(OC(C)C)cc3)C(=O)C(=O)N2CCCOC)ccc1O (stereo not given)	i
N#CC1=C2SCN(Cc3ccccc3)CN2C(=O)CC1c1ccccc1F (stereo not given)	61.3
CC1=CCC(COC(=O)Nc2ccccc2)CC1 (stereo not given)	i
C=CCOc1nc(N2CCCC2)nc(N2CCCC2)n1	i
Cc1[nH]c2ccc(-c3nnc(SCC(=O)N4CCCc5ccccc54)o3)cc2c1C	i
COC(=O)c1ccc(CSc2ncnc3c2sc2nc(N4CCOCC4)c4c(c23)CCCC4)o1	83
O=S(=O)(NCCSc1nnnn1-c1ccccc1)c1cccs1	i
S=C1SCN(Cc2ccccn2)CN1Cc1ccco1	52.3
Cc1ccc(CN2C(=O)CCC2C(=O)NCCN2CCN(c3cccc(Cl)c3)CC2)cc1 (stereo not given)	i
Cc1cc(NC(=O)Cn2nnc3sc4c(c3c2=O)CCC(C(C)(C)C)C4)no1 (stereo not given)	i
CCCCOc1ccccc1NC(=O)CC1SC(=NCC)N(CC)C1=O (stereo not given)	i
CN1Cc2cc(C(=O)c3cc(Cl)cc(CSc4ncccn4)c3O)cnc2NC1=O	59
N#Cc1c(NC(=O)CSc2ncn[nH]2)sc2c1CCCCC2	i
CC(C)Oc1ccc(C2/C(=C(/O)c3ccc(F)cc3)C(=O)C(=O)N2CCCN(C)C)cc1 (stereo not given)	i
Cn1c(=O)n(CC(=O)OCc2ccccc2)c(=O)c2c1nc1n2CCCN1C1CCCCC1	i
CCOC(=O)c1nn(-c2ccc(OC)cc2)c(=O)c2c(N)scc12	75.5
SMILES	HIV RNase H inh
C=CCn1c(N)c(C(=O)NCc2ccco2)sc1=S	i
O=C(N1CCN(CCO)CC1)N1c2ccccc2C=Cc2ccccc21	i
COc1ccc(S(=O)(=O)Nc2cc(C)c(O)cc2C(C)C)cc1	55
CCc1ccc(N(CC(=O)Nc2ccc(OC)cc2OC)S(C)(=O)=O)cc1	i
CCOC(=O)c1c(NC(=O)CSc2nnc(-c3cccnc3)n2Cc2ccco2)sc(C)c1C	i
CCOc1cccc(-c2nnc3sc(-c4cc(OC)c(OC)c(OC)c4)nn23)c1	i

Screening data deposited in PubChem BioAssay by University of Pittsburgh Molecular Library Screening Center.
